Active and inactive are the calls of the source.
Tests used:
[1] = optical density shifts of acrAB sulA E. coli – strain DRC41, OD650, 48 h, E. coli filamentation inducer project, primary screen (AID 1152); conditions: higher = more signal, called active from +8 up or from −8 down;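 also: E. coli MC1000 strain DRC41 lacking acrAB efflux pump and sulA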
[2] = probe aLefty1 binding on compound microarray – biochemical, small-molecule microarray, 635/667 nm fluorescence, primary screen (AID 1153); conditions: higher = more signal;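 also: score merges spot fluorescence with signal-to-noise ratio from the scanned slide images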
[3] = plasmodial surface anion channel blockers, osmotic lysis – cell-based, P. falciparum Indochina, OD700, 1 h, primary screen (AID 1154); conditions: P. falciparum Indochina infected RBC osmotic lysis, higher = more signal, called active from +8 up or from −8 down
[4] = plasmodial surface anion channel blockers, osmotic lysis – cell-based, P. falciparum Indochina, OD700, 2 h, primary screen (AID 1155);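 also: lysis reports solute entry through the parasite surface anion channel PSAC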; conditions: P. falciparum Indochina infected erythrocytes, higher = more signal, called active from +8 up or from −8 down
[5] = changes in parasitized red cell lysis, either direction – P. falciparum Indochina, OD700, 3 h, PSAC antagonist project, primary screen (AID 1156); conditions: P. falciparum-infected erythrocytes, osmotic lysis, higher = more signal, called active from +8 up or from −8 down
[6] = plasmodial surface anion channel blockers, osmotic lysis – cell-based, P. falciparum Indochina, OD700, 18 h, primary screen (AID 1157); conditions: P. falciparum Indochina infected erythrocytes, osmotic lysis OD700, 18 h; higher = more signal, called active from +8 up or from −8 down
[7] = S6 kinase pathway phospho-S6 level changes – cell-based, A549, cytoblot, luminescence, serum-stimulated, primary screen (AID 1158); conditions: 5 h, higher = more signal;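 also: serum-stimulated A549 lung adenocarcinoma cells; signal is phosphorylated S6 detected by cytoblot immunostaining with HRP secondary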
[8] = molecular target: NADPH oxidase 2 (Homo sapiens) (UniProt P04839); assay: compounds shifting NOX2 Amplex Red fluorescence – cell-based, HEK293-NOX2, PMA-stimulated, NOX inhibitor project, primary screen (AID 1159); conditions: 45 min, higher = more signal, called active from +8 up or from −8 down; also: test concentration not given here
[9] = molecular target: NADPH oxidase 4 (Homo sapiens) (UniProt Q9NPH5); assay: compounds shifting NOX4 Amplex Red fluorescence – cell-based, HEK293-NOX4, tetracycline-induced, NOX inhibitor project, primary screen (AID 1160); conditions: HEK293-NOX4, Amplex Red H2O2 fluorescence, 45 min; higher = more signal, called active from +8 up or from −8 down
[10] = molecular target: NADPH oxidase 5 (Homo sapiens) (UniProt Q96PH1); assay: compounds shifting NOX5 Amplex Red fluorescence – cell-based, HEK293-NOX5, NOX inhibitor project, primary screen (AID 1161); conditions: HEK293-NOX5, ionomycin, 45 min, higher = more signal
Sequence of NADPH oxidase 5 (Homo sapiens) (Q96PH1 whole entry, looked up): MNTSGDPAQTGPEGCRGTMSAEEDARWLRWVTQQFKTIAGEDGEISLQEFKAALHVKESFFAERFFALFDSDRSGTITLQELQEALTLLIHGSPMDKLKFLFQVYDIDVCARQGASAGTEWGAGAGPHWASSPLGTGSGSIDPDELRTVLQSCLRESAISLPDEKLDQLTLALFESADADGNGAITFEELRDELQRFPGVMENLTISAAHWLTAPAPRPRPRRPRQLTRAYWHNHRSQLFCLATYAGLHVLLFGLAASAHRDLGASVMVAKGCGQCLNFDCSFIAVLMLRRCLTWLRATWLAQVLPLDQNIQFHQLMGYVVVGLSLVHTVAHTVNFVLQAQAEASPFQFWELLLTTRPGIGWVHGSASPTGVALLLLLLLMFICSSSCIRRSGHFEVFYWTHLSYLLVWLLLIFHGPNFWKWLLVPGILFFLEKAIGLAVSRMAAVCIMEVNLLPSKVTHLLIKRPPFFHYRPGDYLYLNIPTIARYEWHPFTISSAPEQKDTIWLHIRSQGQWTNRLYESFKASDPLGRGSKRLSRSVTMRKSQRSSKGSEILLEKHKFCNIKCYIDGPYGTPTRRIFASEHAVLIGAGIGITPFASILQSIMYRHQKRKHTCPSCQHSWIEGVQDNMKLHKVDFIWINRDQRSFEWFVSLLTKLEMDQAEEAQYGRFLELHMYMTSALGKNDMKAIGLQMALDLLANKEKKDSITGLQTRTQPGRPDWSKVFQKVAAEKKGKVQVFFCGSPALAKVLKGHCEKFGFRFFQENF

Sequence of NADPH oxidase 2 (Homo sapiens) (P04839 whole entry, looked up): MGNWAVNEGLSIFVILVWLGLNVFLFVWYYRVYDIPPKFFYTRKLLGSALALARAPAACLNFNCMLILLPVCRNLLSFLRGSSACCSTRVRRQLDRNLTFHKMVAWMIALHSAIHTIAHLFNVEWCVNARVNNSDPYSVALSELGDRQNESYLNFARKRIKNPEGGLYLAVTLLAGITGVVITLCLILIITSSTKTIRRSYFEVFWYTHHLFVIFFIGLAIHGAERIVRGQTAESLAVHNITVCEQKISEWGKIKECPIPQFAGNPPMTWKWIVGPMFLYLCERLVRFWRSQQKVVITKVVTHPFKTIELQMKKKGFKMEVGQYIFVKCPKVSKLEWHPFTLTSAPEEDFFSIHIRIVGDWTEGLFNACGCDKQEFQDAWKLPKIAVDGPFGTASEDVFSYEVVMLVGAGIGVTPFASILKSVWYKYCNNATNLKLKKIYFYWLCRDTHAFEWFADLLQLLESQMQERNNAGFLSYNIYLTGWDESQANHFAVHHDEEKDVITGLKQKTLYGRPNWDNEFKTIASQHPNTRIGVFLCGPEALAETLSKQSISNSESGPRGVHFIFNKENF
Sequence of NADPH oxidase 4 (Homo sapiens) (Q9NPH5 whole entry, looked up): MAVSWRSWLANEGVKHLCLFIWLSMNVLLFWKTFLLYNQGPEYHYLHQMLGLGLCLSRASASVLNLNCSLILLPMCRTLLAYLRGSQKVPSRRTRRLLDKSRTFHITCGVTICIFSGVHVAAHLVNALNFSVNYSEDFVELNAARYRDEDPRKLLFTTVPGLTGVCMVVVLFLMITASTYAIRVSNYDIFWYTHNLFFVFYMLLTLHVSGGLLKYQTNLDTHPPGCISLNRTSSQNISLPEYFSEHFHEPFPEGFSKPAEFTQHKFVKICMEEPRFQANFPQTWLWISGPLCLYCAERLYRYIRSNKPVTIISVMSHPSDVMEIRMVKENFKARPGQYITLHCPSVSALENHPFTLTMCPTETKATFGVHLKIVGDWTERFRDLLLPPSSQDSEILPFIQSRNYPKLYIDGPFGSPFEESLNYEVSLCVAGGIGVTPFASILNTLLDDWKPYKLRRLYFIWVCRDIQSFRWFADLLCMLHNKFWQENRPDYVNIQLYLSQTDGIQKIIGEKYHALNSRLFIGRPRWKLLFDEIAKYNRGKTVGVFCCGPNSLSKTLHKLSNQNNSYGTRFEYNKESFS

| Compound | z-score [1] | composite z-score [2] | z-score [3] | z-score [4] | z-score [5] | z-score [6] | z-score [7] | z-score [8] | z-score [9] | z-score [10] |
| --- | --- | --- | --- | --- | --- | --- | --- | --- | --- | --- |
| CCCN1C(=O)[C@]2(Cc3ccccc31)N=C(c1ccc(OCCCO)cc1)O[C@@H]2c1ccccc1 | -0.753 (inactive) | 0.643 | 30.9 (active) | 25.5 (active) | 3.13 (inactive) | 2.19 (inactive) | 0.117 | -3 (inactive) | -0.843 (inactive) | -1.8 |
| O=C1[C@H]2C=C(I)[C@H](C[C@@H]2OCCOCCO)[C@@]12CO2 | -0.878 (inactive) | -0.371 | -0.0899 (inactive) | -0.122 (inactive) | -0.321 (inactive) | -0.235 (inactive) | 0.0332 | 0.578 (inactive) | 0.373 (inactive) | -0.151 |
| C=CC[C@]1(C(=O)N2CCCCC2)N=C(c2ccc(OCCCO)cc2)O[C@H]1c1ccccc1CN=[N+]=[N-] | 0.678 (inactive) | 0.454 | 23.1 (active) | 4.57 (inactive) | 2.81 (inactive) | 1.08 (inactive) | 0.83 | -3.31 (inactive) | -0.616 (inactive) | -1.46 |
| COc1cc(NN2C(C(O)c3ccco3)C=CC3C(=O)N(C)C(=O)C32)cc(OC)c1OC (stereo not given) | -1.82 (inactive) | 0.429 | 0.715 (inactive) | 0.959 (inactive) | 0.214 (inactive) | 1.1 (inactive) | -0.808 | -1.95 (inactive) | -3.55 (inactive) | -2.81 |
| COC(=O)C1(CC(C)C)C=C2C(=C(c3ccccc3)C(=O)C2C)CN1 (stereo not given) | -1.03 (inactive) | 1.58 | 1.28 (inactive) | -0.382 (inactive) | 0.806 (inactive) | 0.323 (inactive) | 0.54 | -0.00718 (inactive) | -1.48 (inactive) | -2.44 |
| CC(C)C(O)C1C=CC2C(=O)N(c3ccccc3)C(=O)C2N1Nc1ccccc1 (stereo not given) | -0.471 (inactive) | -0.0163 | 1.2 (inactive) | -0.4 (inactive) | 1.33 (inactive) | -0.741 (inactive) | 0.325 | -3.32 (inactive) | -4.05 (inactive) | -6.43 |
| O=C(Cc1ccccc1)[C@H]1C2C=CCCC(c3ccccc3)=C2CN1Cc1ccccc1 (stereo not given in full) | 2.46 (inactive) | -0.151 | 0.567 (inactive) | 0.186 (inactive) | 0.879 (inactive) | 0.06 (inactive) | -0.0984 | -0.534 (inactive) | 0.773 (inactive) | 1.13 |
| CCCCC(CC)C(O)C1C=CC2C(=O)N(c3ccccc3)C(=O)C2N1Nc1ccccc1F (stereo not given) | 0.351 (inactive) | -0.0576 | 0.741 (inactive) | -0.686 (inactive) | -0.42 (inactive) | -1.57 (inactive) | 0.434 | -0.157 (inactive) | 0.143 (inactive) | 1.01 |
| CCCCC(CC)C(O)C1C=CC2C(=O)N(C)C(=O)C2N1Nc1ccccc1 (stereo not given) | -1.34 (inactive) | 0.443 | 0.755 (inactive) | 0.916 (inactive) | -0.0492 (inactive) | 0.827 (inactive) | -0.778 | -1.45 (inactive) | -3.67 (inactive) | -3.2 |
| CC(C)c1ccc(NN2C(C(O)c3ccc(C#N)cc3)C=CC3C(=O)N(c4ccccc4)C(=O)C32)cc1 (stereo not given) | -1.6 (inactive) | 0.418 | 15.4 (active) | 2.64 (inactive) | 0.567 (inactive) | 1.27 (inactive) | -1.05 | -1.46 (inactive) | -3.24 (inactive) | -2.38 |
| COCCOC(=O)N1C(=O)[C@@]2(c3cc(C#CC4=CCCCC4)ccc31)[C@H](c1ccccc1OCCO)N1[C@H](c3ccccc3)[C@H](c3ccccc3)OC(=O)[C@H]1[C@@H]2C(=O)N1CCN(c2ncccn2)CC1 | 0.978 (inactive) | 1.04 | 1.04 (inactive) | -0.579 (inactive) | 0.281 (inactive) | -0.492 (inactive) | 0.65 | 0.976 (inactive) | 0.868 (inactive) | 1.32 |
| [N-]=[N+]=NCc1ccccc1C[C@@]1(C(N)=O)N=C(c2ccc(OCCCO)cc2)O[C@@H]1c1ccccc1 | -1.25 (inactive) | 0.408 | 27.2 (active) | 19.2 (active) | 0.354 (inactive) | 2.58 (inactive) | -0.494 | -2.31 (inactive) | 0.64 (inactive) | -0.235 |
| NC(=O)[C@@]1(Cc2ccccc2)COC(c2ccc(OCCCO)cc2)=N1 | 0.917 (inactive) | 0.533 | 17.5 (active) | 2.55 (inactive) | 0.121 (inactive) | -0.0697 (inactive) | -0.468 | -0.519 (inactive) | -1.4 (inactive) | -2.14 |
| [N-]=[N+]=Nc1ccccc1C[C@@]1(C(=O)NCCN2CCOCC2)N=C(c2ccc(OCCCO)cc2)O[C@@H]1c1ccccc1N=[N+]=[N-] | -0.374 (inactive) | 0.632 | 30.8 (active) | 30.8 (active) | 2.72 (inactive) | 2.78 (inactive) | -0.26 | -2.91 (inactive) | -0.157 (inactive) | -1.6 |
| O=C(NCCN1CCOCC1)[C@@H]1c2ccccc2C(=O)N(C2Cc3ccccc3C2)[C@H]1c1ccc(CO)cc1 | 2.03 (inactive) | -0.0292 | 3.11 (inactive) | -0.0966 (inactive) | -0.056 (inactive) | 0.0832 (inactive) | 1.31 | 0.182 (inactive) | 0.855 (inactive) | -0.0278 |
| CC(=O)NCCCC[C@@H]1NC(=O)[C@@H]2C[C@H](C(=O)NCCCCCN)[C@H](c3ccc(O)cc3)N2C1=O | 2.04 (inactive) | 0.482 | 1.46 (inactive) | 0.374 (inactive) | 0.45 (inactive) | 0.301 (inactive) | 0.856 | 1.93 (inactive) | 0.0542 (inactive) | 2.86 |
| CCCCCCCCCC(O)C1C=CC2C(=O)N(c3ccccc3)C(=O)C2N1Nc1cc(OC)c(OC)c(OC)c1 (stereo not given) | -3.95 (inactive) | 0.448 | 7.78 (inactive) | 1.84 (inactive) | -0.372 (inactive) | -0.449 (inactive) | 1.05 | -2.86 (inactive) | -4.13 (inactive) | -2.67 |
| COc1ccc([Si](C)(C)[C@@H]2[C@@H](CC(=O)N3Cc4ccccc4C[C@H]3CO)O[C@]3(C(=O)N(Cc4ccc(N5C(=O)c6cccc7cccc5c67)cc4)c4ccccc43)[C@H]2C)cc1 | -0.967 (inactive) | 0.0391 | 3.62 (inactive) | 1.49 (inactive) | -0.149 (inactive) | 0.694 (inactive) | -0.297 | 0.878 (inactive) | 0.929 (inactive) | 2.03 |
| COC(=O)[C@@H]1N=C(c2ccc(OCCCO)cc2)O[C@@H]1C | 0.608 (inactive) | 0.0945 | 19 (active) | 2.23 (inactive) | 0.404 (inactive) | 0.448 (inactive) | 0.299 | -1.93 (inactive) | 0.134 (inactive) | -0.647 |
| Cc1ccc(N2C(=O)c3ccccc3[C@@H](C(=O)NCCCN(C)C)[C@@H]2c2ccc(CO)cc2)nc1 | 0.0376 (inactive) | -0.724 | 1.06 (inactive) | 0.392 (inactive) | 0.591 (inactive) | 0.304 (inactive) | -0.337 | 0.911 (inactive) | 0.115 (inactive) | 0.513 |
| Cc1ccc(F)cc1S(=O)(=O)N[C@@H]1CCN(Cc2ccc(Br)cc2)C1 | -1.98 (inactive) | -0.0099 | 2.63 (inactive) | 1.24 (inactive) | 0.759 (inactive) | 0.55 (inactive) | -0.166 | -0.955 (inactive) | -0.846 (inactive) | -2.15 |
| COC(=O)C(CC#Cc1ccc2c(c1)[C@]1(C(=O)N2)[C@H](c2ccc(O)cc2)N2[C@H](c3ccccc3)[C@H](c3ccccc3)OC(=O)[C@H]2[C@@H]1C(=O)NC[C@H](O)c1ccccc1)C(=O)OC | -0.994 (inactive) | -0.0518 | 1.13 (inactive) | 0.353 (inactive) | -0.876 (inactive) | -0.154 (inactive) | -0.256 | 1.39 (inactive) | 0.318 (inactive) | 1.47 |
| Cc1ccc(S[C@]2(C(=O)NC(C)C)CC(=O)N(Cc3cc(C(F)(F)F)cc(C(F)(F)F)c3)[C@@H]2c2ccc(CO)cc2)cc1 | -0.16 (inactive) | -0.0252 | 2.96 (inactive) | 0.812 (inactive) | 0.497 (inactive) | 0.672 (inactive) | -0.768 | -0.00496 (inactive) | -0.242 (inactive) | 0.128 |
| CC(C)(C)OC(=O)COc1cccc(C(=O)CCN2CCOCC2)c1 | 0.922 (inactive) | 0.265 | 6.63 (inactive) | 1.21 (inactive) | -0.481 (inactive) | 0.548 (inactive) | 0.202 | -5.78 (inactive) | 1.09 (inactive) | 2.12 |
| C=C[C@@H](CO)N(Cc1ccc(OC)cc1)S(=O)(=O)c1ccc(Br)cc1 | 1.77 (inactive) | -0.639 | 2.48 (inactive) | -0.457 (inactive) | -1.21 (inactive) | -1.1 (inactive) | 1.66 | -1.84 (inactive) | 0.114 (inactive) | -1.26 |
| CCCCCN1CC=CC23O[C@@H]4C=CCCOC(=O)C4[C@H]2C(=O)N(CCCCCCO)[C@@H]3C1=O (stereo not given in full) | 0.457 (inactive) | -0.324 | 1.07 (inactive) | 0.705 (inactive) | 1.01 (inactive) | 0.407 (inactive) | 1.59 | 1.27 (inactive) | -0.0418 (inactive) | 2.08 |
| CN1C2C=C(CCCO)C(C3C(=O)N(C(N)=O)C(=O)C32)C1C1CC1 (stereo not given) | -0.625 (inactive) | -0.188 | -0.234 (inactive) | -0.0718 (inactive) | -0.624 (inactive) | -0.0366 (inactive) | -0.896 | 0.191 (inactive) | -0.07 (inactive) | 0.257 |

Source: PubChem BioAssay
